# Laboratory results published in publication PMC7862700, “An all-to-all approach to the identification of sequence-specific readers for epigenetic DNA modifications on cytosine”.
# Key:
# Experiment in all cases: DAPPL (digital affinity profiling via proximity ligation, sequencing); 10 mM Tris-HCl pH 7.5, 50 mM NaCl, 1 mM DTT, 4% glycerol, room temperature, 30 min; GST-TFs on glutathione beads, 16-mer random dsDNA library, 0.1% formaldehyde crosslink after washing; high values mean tight binding
# FLI1 = molecular target: T1, FLI1 (Homo sapiens, UniProt Q01543 1-452); conditions: protein: recombinant; tags: N-terminal GST; dsDNA, one strand shown
# T1 sequence: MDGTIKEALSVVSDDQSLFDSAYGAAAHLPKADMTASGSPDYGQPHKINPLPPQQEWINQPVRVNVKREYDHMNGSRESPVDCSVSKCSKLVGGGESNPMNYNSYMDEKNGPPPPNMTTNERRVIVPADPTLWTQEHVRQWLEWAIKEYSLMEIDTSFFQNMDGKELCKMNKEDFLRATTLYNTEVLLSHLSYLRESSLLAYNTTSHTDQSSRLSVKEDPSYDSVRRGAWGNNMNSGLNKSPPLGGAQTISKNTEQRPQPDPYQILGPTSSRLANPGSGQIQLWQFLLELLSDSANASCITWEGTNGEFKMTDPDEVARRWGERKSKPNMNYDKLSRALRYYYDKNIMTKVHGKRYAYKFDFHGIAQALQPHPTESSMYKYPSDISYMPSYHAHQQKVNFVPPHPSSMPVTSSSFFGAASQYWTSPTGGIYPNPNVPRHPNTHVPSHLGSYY
# In short: (§1)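 Human transcription factors carrying a GST fusion were produced in yeast, bound to glutathione beads, tagged with DNA barcodes and pooled together with a tag-only sample. Each pool was held with 200 nmole of a random double-stranded 16-mer DNA library in Tris/NaCl/DTT/glycerol buffer for 30 min at room temperature, then washed, crosslinked in 0.1% formaldehyde, proximity-ligated with BsaI/T4 ligase (1 h, 37 °C), PCR-amplified and sequenced on an Illumina NextSeq500. Binding signal is the read frequency of each hexamer for a given factor divided by its frequency in the tag-only sample.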
# ELK1 = molecular target: T2, ELK1 (Homo sapiens, UniProt P19419 1-428); conditions: protein: recombinant; tags: N-terminal GST; dsDNA, one strand shown
# T2 sequence: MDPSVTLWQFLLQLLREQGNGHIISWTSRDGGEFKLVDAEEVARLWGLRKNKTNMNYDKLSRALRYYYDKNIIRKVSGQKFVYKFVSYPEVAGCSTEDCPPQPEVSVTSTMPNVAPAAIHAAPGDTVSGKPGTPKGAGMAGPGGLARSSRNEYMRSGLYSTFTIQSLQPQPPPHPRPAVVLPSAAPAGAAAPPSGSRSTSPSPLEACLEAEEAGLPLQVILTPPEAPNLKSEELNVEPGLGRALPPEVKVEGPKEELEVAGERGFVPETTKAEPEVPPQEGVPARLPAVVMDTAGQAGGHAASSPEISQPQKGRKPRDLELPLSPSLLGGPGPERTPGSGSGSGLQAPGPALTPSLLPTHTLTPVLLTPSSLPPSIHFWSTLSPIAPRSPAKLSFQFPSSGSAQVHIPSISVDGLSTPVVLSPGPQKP
# In short: as §1
# GABPA = molecular target: T3, GABPA (Homo sapiens, UniProt Q06546 1-454); conditions: protein: recombinant; tags: N-terminal GST; dsDNA, one strand shown
# T3 sequence: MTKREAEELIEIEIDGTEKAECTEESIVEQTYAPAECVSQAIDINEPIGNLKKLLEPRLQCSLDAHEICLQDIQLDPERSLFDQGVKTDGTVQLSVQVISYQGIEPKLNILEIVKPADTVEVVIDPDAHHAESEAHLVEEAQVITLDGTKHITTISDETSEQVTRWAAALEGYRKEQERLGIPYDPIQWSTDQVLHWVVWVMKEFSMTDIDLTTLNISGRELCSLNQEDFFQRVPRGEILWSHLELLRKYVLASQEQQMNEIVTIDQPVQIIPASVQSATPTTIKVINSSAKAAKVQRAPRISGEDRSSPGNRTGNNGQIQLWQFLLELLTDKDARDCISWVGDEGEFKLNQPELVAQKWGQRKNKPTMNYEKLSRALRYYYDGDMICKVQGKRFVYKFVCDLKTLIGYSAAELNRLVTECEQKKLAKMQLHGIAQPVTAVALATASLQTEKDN
# In short: as §1
# ERG = molecular target: T4, ERG (Homo sapiens, UniProt P11308 1-479); conditions: protein: recombinant; tags: N-terminal GST; dsDNA, one strand shown
# T4 sequence: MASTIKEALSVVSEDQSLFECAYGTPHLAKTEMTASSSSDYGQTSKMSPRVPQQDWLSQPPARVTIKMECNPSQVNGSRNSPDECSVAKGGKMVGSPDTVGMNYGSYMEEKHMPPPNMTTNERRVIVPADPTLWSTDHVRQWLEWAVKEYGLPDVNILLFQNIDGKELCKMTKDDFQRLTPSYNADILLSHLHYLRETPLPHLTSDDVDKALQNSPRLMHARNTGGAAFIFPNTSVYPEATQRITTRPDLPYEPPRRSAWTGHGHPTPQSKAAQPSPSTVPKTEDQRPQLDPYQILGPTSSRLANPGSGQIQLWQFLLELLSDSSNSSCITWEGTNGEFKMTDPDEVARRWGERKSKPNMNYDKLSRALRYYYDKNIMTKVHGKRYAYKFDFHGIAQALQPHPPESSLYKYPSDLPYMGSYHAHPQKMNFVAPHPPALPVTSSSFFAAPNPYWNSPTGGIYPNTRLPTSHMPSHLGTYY
# In short: as §1
# ELF1 = ELF1 (Homo sapiens, UniProt P32519 1-619); conditions: protein: recombinant; tags: N-terminal GST; dsDNA, one strand shown
# In short: as §1
# EHF = molecular target: T5, EHF (Homo sapiens, UniProt Q9NZC4 1-300); conditions: protein: recombinant; tags: N-terminal GST; dsDNA, one strand shown
# T5 sequence: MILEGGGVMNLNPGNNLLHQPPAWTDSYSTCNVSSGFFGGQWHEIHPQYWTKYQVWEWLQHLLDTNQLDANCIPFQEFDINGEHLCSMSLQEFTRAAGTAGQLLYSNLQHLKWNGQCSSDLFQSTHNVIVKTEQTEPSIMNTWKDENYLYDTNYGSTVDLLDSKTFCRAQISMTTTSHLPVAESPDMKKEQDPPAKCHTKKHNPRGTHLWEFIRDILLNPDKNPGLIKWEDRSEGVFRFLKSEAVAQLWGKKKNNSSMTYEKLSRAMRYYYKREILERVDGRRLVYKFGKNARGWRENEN
# In short: as §1
# SPI1 = SPI1 (Homo sapiens, UniProt P17947 1-270); conditions: protein: recombinant; tags: N-terminal GST; dsDNA, one strand shown
# In short: as §1
# SPIB = SPIB (Homo sapiens, UniProt Q01892 1-262); conditions: protein: recombinant; tags: N-terminal GST; dsDNA, one strand shown
# In short: as §1
# ELK3 = molecular target: T6, ELK3 (Homo sapiens, UniProt P41970 1-407); conditions: protein: recombinant; tags: N-terminal GST; dsDNA, one strand shown
# T6 sequence: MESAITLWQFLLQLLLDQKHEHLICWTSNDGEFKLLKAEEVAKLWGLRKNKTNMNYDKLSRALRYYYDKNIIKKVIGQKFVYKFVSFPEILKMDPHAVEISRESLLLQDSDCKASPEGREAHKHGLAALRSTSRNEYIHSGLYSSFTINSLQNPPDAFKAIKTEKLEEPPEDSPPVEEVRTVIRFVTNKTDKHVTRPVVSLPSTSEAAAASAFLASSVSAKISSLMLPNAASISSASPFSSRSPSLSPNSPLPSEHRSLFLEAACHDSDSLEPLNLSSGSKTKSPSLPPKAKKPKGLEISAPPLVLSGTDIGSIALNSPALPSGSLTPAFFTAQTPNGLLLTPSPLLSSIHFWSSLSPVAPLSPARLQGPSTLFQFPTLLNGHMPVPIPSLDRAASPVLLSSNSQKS
# In short: as §1
# FEV = molecular target: T7, FEV (Homo sapiens, UniProt Q99581 1-238); conditions: protein: recombinant; tags: N-terminal GST; dsDNA, one strand shown
# T7 sequence: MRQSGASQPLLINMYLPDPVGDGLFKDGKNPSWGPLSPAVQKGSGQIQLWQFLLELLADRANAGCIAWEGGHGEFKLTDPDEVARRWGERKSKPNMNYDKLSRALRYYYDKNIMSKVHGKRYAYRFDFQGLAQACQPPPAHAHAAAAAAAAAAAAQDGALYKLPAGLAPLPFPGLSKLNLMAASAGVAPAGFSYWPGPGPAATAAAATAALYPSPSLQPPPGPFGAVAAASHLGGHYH
# In short: as §1
# ETV5 = ETV5 (Homo sapiens, UniProt P41161 1-510); conditions: protein: recombinant; tags: N-terminal GST; dsDNA, one strand shown
# In short: as §1
# HSF1 = HSF1 (Homo sapiens, UniProt Q00613 1-529); conditions: protein: recombinant; tags: N-terminal GST; chain copies: 3; dsDNA, one strand shown
# In short: as §1
# SPIC = molecular target: T8, SPIC (Homo sapiens, UniProt Q8N5J4 1-248); conditions: protein: recombinant; tags: N-terminal GST; dsDNA, one strand shown
# T8 sequence: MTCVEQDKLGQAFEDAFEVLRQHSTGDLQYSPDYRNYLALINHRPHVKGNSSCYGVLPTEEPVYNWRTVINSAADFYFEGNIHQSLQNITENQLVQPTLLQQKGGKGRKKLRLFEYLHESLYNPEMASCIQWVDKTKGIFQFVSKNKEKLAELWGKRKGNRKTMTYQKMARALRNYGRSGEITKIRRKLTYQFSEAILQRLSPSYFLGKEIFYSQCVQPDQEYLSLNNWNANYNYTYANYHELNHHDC
# In short: as §1
# ELF4 = ELF4 (Homo sapiens, UniProt Q99607 1-663); conditions: protein: recombinant; tags: N-terminal GST; dsDNA, one strand shown
# In short: as §1
# ELK4 = molecular target: T9, ELK4 (Homo sapiens, UniProt P28324-2 1-405); conditions: protein: recombinant; tags: N-terminal GST; dsDNA, one strand shown
# T9 sequence: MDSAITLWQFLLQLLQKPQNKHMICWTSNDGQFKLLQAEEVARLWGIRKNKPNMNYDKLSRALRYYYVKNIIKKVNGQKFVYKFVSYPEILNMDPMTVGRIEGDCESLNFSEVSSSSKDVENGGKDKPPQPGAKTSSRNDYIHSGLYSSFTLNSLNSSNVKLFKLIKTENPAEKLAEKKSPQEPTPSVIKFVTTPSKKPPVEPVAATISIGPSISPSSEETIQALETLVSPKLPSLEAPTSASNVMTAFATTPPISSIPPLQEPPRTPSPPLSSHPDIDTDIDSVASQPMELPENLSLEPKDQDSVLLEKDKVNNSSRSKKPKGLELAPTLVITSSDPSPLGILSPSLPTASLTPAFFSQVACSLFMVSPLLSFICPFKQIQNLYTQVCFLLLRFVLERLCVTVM
# In short: as §1
# ETV2 = molecular target: T10, ETV2 (Homo sapiens, UniProt O00321 1-342); conditions: protein: recombinant; tags: N-terminal GST; dsDNA, one strand shown
# T10 sequence: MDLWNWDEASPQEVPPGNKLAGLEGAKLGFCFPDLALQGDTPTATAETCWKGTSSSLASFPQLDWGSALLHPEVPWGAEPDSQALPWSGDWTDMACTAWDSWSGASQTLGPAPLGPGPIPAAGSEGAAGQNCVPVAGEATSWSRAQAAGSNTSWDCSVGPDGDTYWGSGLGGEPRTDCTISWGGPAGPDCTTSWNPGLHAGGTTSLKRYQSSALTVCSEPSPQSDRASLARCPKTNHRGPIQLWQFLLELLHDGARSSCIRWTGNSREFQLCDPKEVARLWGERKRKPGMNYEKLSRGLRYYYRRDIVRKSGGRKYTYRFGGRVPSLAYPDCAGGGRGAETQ
# In short: as §1
# ELF3 = molecular target: T11, ELF3 (Homo sapiens, UniProt P78545 1-371); conditions: protein: recombinant; tags: N-terminal GST; dsDNA, one strand shown
# T11 sequence: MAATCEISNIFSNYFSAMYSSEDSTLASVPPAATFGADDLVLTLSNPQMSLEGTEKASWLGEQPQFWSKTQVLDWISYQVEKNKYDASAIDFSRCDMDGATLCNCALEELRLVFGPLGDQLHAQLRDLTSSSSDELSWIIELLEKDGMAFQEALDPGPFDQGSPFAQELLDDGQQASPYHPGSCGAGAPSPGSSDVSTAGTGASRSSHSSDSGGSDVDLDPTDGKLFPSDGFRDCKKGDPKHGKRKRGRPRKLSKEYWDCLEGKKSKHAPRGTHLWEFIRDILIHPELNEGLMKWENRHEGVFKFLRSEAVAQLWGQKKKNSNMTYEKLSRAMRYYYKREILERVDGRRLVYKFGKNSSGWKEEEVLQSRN
# In short: as §1
# CRX = CRX (Homo sapiens, UniProt O43186 1-299); conditions: protein: recombinant; tags: N-terminal GST; dsDNA, one strand shown
# In short: as §1
# ETV1 = ETV1 (Homo sapiens, UniProt P50549 1-477); conditions: protein: recombinant; tags: N-terminal GST; dsDNA, one strand shown
# In short: as §1
# CRX, sequence (O43186 whole entry): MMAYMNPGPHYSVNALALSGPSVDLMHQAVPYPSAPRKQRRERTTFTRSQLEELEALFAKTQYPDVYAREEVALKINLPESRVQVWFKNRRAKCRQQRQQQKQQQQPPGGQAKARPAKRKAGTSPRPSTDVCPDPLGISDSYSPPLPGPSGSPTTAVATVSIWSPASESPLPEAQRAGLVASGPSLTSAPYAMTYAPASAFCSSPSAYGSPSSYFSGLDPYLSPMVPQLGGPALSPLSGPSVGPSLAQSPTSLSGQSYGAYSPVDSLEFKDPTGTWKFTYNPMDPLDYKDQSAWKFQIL
# ETV5, sequence (P41161 whole entry): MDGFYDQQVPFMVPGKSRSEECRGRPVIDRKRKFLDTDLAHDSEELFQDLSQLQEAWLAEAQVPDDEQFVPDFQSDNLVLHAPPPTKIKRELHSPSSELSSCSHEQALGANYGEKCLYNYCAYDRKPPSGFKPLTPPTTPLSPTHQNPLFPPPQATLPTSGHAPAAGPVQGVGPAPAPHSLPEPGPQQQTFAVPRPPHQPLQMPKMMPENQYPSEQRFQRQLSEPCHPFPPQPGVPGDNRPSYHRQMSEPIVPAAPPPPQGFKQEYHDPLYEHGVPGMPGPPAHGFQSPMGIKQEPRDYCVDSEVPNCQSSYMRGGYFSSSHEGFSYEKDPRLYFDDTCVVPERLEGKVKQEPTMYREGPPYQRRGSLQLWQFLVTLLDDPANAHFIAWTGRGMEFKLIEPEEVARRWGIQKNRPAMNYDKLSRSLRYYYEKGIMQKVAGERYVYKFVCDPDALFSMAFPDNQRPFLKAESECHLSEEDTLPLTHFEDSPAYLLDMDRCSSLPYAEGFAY
# ETV1, sequence (P50549 whole entry): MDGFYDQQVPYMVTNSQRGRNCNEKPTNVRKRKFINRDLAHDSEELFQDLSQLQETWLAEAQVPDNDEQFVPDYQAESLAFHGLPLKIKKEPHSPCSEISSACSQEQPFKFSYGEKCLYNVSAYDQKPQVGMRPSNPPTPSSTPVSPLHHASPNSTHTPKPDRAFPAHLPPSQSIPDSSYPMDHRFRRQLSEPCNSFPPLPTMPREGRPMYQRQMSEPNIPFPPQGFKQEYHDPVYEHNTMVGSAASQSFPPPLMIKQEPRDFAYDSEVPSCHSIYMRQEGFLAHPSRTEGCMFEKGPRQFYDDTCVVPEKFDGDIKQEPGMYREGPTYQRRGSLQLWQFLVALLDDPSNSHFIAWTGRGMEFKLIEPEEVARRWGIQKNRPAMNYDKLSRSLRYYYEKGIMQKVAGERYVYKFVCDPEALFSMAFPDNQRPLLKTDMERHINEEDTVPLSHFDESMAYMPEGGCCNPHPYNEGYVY
# ELF4, sequence (Q99607 whole entry): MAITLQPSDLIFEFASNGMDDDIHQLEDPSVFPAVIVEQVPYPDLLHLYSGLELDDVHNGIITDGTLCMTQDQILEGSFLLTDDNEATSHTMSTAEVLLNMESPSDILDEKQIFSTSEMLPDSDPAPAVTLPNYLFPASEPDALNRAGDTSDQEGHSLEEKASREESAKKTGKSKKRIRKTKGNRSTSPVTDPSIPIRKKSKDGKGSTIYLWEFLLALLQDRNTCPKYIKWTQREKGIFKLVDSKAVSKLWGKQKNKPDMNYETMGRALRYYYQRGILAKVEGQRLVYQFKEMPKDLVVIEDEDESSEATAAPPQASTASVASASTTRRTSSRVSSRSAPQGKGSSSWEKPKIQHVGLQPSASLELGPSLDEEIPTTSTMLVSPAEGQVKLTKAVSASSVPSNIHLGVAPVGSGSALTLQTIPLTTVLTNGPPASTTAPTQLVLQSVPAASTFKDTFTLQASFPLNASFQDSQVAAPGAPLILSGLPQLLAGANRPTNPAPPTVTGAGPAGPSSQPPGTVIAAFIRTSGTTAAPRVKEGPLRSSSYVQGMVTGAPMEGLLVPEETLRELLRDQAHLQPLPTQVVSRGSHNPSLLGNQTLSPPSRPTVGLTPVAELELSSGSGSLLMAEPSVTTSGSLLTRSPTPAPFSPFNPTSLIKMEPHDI
# HSF1, sequence (Q00613 whole entry): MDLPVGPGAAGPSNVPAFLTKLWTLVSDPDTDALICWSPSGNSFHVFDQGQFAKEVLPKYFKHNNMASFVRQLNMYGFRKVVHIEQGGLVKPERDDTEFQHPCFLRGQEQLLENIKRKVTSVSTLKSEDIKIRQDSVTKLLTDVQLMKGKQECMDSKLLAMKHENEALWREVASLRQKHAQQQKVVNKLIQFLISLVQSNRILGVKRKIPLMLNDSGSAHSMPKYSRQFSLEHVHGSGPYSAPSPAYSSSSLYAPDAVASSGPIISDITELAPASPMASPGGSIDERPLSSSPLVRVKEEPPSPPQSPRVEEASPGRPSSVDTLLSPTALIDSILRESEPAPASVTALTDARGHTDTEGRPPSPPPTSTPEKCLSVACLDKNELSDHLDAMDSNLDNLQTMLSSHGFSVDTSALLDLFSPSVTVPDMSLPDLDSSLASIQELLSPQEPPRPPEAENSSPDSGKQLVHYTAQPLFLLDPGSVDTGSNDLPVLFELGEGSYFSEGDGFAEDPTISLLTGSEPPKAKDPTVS
# SPIB, sequence (Q01892 whole entry): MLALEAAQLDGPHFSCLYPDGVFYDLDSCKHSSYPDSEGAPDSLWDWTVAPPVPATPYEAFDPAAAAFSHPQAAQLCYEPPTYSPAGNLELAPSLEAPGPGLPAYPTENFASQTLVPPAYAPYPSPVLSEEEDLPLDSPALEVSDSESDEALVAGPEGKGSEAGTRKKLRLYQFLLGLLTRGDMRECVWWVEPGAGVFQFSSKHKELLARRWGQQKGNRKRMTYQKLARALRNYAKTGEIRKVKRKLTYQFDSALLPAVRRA
# ELF1, sequence (P32519 whole entry): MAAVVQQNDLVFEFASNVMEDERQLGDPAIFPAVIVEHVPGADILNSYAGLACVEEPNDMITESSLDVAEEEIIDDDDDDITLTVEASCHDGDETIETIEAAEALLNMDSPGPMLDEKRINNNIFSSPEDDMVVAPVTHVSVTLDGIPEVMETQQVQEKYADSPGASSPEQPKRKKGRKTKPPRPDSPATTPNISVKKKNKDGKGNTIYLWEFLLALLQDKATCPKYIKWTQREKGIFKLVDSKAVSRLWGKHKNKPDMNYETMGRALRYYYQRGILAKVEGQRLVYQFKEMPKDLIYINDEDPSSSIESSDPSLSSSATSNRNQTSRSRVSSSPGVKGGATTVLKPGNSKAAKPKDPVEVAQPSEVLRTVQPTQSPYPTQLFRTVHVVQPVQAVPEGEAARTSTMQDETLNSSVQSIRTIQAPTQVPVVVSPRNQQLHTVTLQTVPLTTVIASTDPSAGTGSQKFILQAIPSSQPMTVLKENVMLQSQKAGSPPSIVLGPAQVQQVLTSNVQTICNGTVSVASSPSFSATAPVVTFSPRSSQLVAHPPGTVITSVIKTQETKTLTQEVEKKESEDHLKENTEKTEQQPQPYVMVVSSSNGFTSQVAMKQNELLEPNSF
sequence,measurement,setting,value
CTCGAG,binding signal,FLI1,"1.23 fold enrichment (6-mer frequency, TF over GST control)"
same,binding signal,ELK1,"1.34 fold enrichment (6-mer frequency, TF over GST control)"
same,binding signal,GABPA,"1.35 fold enrichment (6-mer frequency, TF over GST control)"
same,binding signal,ERG,"1.31 fold enrichment (6-mer frequency, TF over GST control)"
same,binding signal,ELF1,"1.28 fold enrichment (6-mer frequency, TF over GST control)"
same,binding signal,EHF,"1.21 fold enrichment (6-mer frequency, TF over GST control)"
same,binding signal,SPI1,"1.35 fold enrichment (6-mer frequency, TF over GST control)"
same,binding signal,SPIB,"1.31 fold enrichment (6-mer frequency, TF over GST control)"
same,binding signal,ELK3,"1.18 fold enrichment (6-mer frequency, TF over GST control)"
same,binding signal,FEV,"1.2 fold enrichment (6-mer frequency, TF over GST control)"
same,binding signal,ETV5,"1.26 fold enrichment (6-mer frequency, TF over GST control)"
same,binding signal,HSF1,"2 fold enrichment (6-mer frequency, TF over GST control)"
same,binding signal,SPIC,"1.44 fold enrichment (6-mer frequency, TF over GST control)"
same,binding signal,ELF4,"1.34 fold enrichment (6-mer frequency, TF over GST control)"
same,binding signal,ELK4,"1.31 fold enrichment (6-mer frequency, TF over GST control)"
same,binding signal,ETV2,"1.64 fold enrichment (6-mer frequency, TF over GST control)"
same,binding signal,ELF3,"1.3 fold enrichment (6-mer frequency, TF over GST control)"
same,binding signal,CRX,"1.26 fold enrichment (6-mer frequency, TF over GST control)"
same,binding signal,ETV1,"1.2 fold enrichment (6-mer frequency, TF over GST control)"
